Values joined by “and” are separate entries in the source; they are usually repeats but may differ in a detail not shown here. Equal values may be shown once. Inconclusive results are not listed. Entries that show only a call come without a potency. Active and inactive are the calls of the source. Calls follow the shape of the full dose curve. Starred links: 1 amine or outer side, 2 acyl side, 3 side chain; linkers in the order of their positions; H or OH if unused. Positions of bridges follow the written chain, without caps; N, C: chain ends. Non-standard residues stand in square brackets, D forms with d. Residues, ends and D or L forms follow the SMILES beside them. Chains are numbered I, II in the order given. Actinocin(9to1) = Cc1c2oc3c(C)ccc(C(=O)[*:1])c3nc-2c(C(=O)[*:2])c(N)c1=O; NMeV = CN[C@H](C(=O)O)C(C)C; Sar = CNCC(=O)O
Potency is read from the fitted curve at half-maximal effect.

The assay in a line: qHTS assay for small molecules that induce genotoxicity in human embryonic kidney cells expressing luciferase-tagged ATAD5 - cell viability (AID 651634). Also: nearly all actives have a fitted effect of over 25% in size. As to conditions: HEK293T ATAD5-luc cells viability, CellTiter-Fluor, 15.5 h; series mostly up to 83.3 µM. An excerpt:
National Center for Advancing Translational Sciences [NCATS]
NIH Chemical Genomics Center [NCGC]
U.S. Environmental Protection Agency [EPA]
National Institutes of Environmental Health Sciences [NIEHS]
National Toxicology Program [NTP]
U.S. Food and Drug Administration [FDA]
Enhanced Level of Genome Instability Gene 1 (ELG1; human ATAD5) protein levels increase in response to various types of DNA damage. Using a luciferase reporter-gene tagged with ElG1, a cell-based assay [developed by Kyungjae Myung, NHGRI, NIH] was used to measure the induction of ATAD5 in human embryonic kidney cells (HEK293T). So, increase in luciferase activity can be used to identify the compounds that cause genetic stress. In addition to genotoxicity, these cells were also used to test for cytotoxicity by measuring the protease activity within live cells.
Tox21 Assay Protocol Summary:
For cytotoxicity screening, 2,000 cells in 5 uL/well were dispensed into white, solid-bottom 1536-well plates using a Multidrop Combi (Thermo Scientific) dispenser. Following transfer of 23 nL compound or DMSO vehicle by a pin tool, the plates were incubated 15.5 hr at 37C and 5% CO2. 1 ul CellTiter-Fluor reagent (Promega, Madison, WI) was then added to each plate and following 30 min incubation at 37C, fluorescence intensity was quantified on a ViewLux CCD-based plate reader.
With `CCn1c2ccccc2c2cc(N)ccc21`, the Potency entry is “inactive”.

For `C=CC(=O)OCCCCCCCC`, the Potency entry was “inactive”. For `CC(=O)O[C@]1(C(C)=O)CC[C@H]2[C@@H]3C[C@H](C)C4=CC(=O)CC[C@]4(C)[C@H]3CC[C@@]21C`, the Potency entry is “inactive”. On to `CC1=CC(=O)c2ccccc2C1=O`, for which the Potency result is “inactive”. For the compound `O=C(O)CP(=O)(O)O`, the Potency result is “inactive”. The result for `[Cl][In]([Cl])[Cl]` reads “inactive”; that for `C=C(C)C1CC=C(C)C(OC(C)=O)C1` (stereo not given), “inactive”. The result for `CC(=O)OCCOCCOCCOC(C)=O` reads “inactive”; that for `NC(N)=Nc1nc(CSCC/C(N)=N/S(N)(=O)=O)cs1`, “inactive”.

On to `CCCCC(CC)COC(=O)CC(C(=O)OCC(CC)CCCC)S(=O)(=O)O` (stereo not given), for which the Potency entry was “inactive”. On to `c1ccc2cc3c(ccc4ccccc43)cc2c1`, for which the Potency entry was “inactive”. The entry for `NCCO` is “inactive”.

Take `CC1COc2c(N3CCN(C)CC3)c(F)cc3c(=O)c(C(=O)O)cn1c23` (stereo not given): the Potency result is “inactive”. The result for `CCc1ccc(C(c2ccc(CC)cc2)C(Cl)Cl)cc1` reads “inactive”.

In the case of `OCCOCCN1CCN(C(c2ccccc2)c2ccc(Cl)cc2)CC1` (stereo not given), the Potency entry is “inactive”. The result for `CCC(=O)/C=C/C1C(C)=CCCC1(C)C` (stereo not given) reads “inactive”; that for `NC(Cc1ccc(Cl)cc1)C(=O)O` (stereo not given), “inactive”.

With `Cc1cccc(O)c1C`, the Potency result is “inactive”. The figure for `Cc1c2oc3c(C)ccc(C(=O)N[C@@H]4C(=O)N[C@H](C(C)C)C(=O)N5CCC[C@H]5C(=O)N(C)CC(=O)N(C)[C@@H](C(C)C)C(=O)O[C@@H]4C)c3nc-2c(C(=O)N[C@@H]2C(=O)N[C@H](C(C)C)C(=O)N3CCC[C@H]3C(=O)N(C)CC(=O)N(C)[C@@H](C(C)C)C(=O)O[C@@H]2C)c(N)c1=O` (I: T[dV]P[Sar][NMeV] / II: T[dV]P[Sar][NMeV]; ester I:1-I:C, II:1-II:C; linker I:N-II:N via Actinocin(9to1)) is 16.8 nM (active) and 23.7 µM (active). Consider `CN1C(=O)c2ccc([N+](=O)[O-])cc2C1=O`, for which the Potency entry is “inactive”. On to `O=C1NCC2(CCN(CCc3ccccc3)CC2)O1`, for which the Potency entry was “inactive”. The result for `C=CS(=O)(=O)O` reads “inactive”; that for `CC(C)C(=O)c1c(C(C)C)nn2ccccc12`, “inactive”. Consider `CCC(C)(C)C(=O)O[C@H]1C[C@@H](C)C=C2C=C[C@H](C)[C@H](CC[C@@H]3C[C@@H](O)CC(=O)O3)[C@H]21`, for which the Potency entry was “inactive”. Regarding `Cc1cc(C2(c3cc(C)c(O)cc3C)OS(=O)(=O)c3ccccc32)c(C)cc1O`, the Potency is 30.6 µM (active) and 17.2 µM (active).

With `Clc1ccc2c(c1)C(N1CCNCC1)=Nc1ccccc1O2`, the Potency result is “inactive”. On to `CCOc1ccccc1C(N)=O`, for which the Potency entry was “inactive”. As for `O=C(OCc1ccccc1)c1ccc(O)cc1`, the Potency result was “inactive”.

On to `CC(COc1ccccc1)N(CCCl)Cc1ccccc1` (stereo not given), for which the Potency entry is “inactive”. The result for `CCC(C)(Oc1ccc(C2(c3ccc(OC(C)(CC)C(=O)O)cc3)CCCCC2)cc1)C(=O)O` (stereo not given) reads “inactive”; that for `OCC(CO)N[C@H]1C[C@](O)(CO)[C@@H](O)[C@H](O)[C@H]1O`, “inactive”; that for `CO[Si](OC)(OC)c1ccccc1`, “inactive”. The result for `COc1ccc(Cc2cnc(N)nc2N)cc1OC` reads “inactive”; that for `CCN1CCCC1CNC(=O)c1cc(S(=O)(=O)CC)c(N)cc1OC` (stereo not given), “inactive”. On to `NCCCCCC(=O)O`, for which the Potency entry is “inactive”. Consider `C1COC(NC(C2CC2)C2CC2)=N1`, for which the Potency result is “inactive”.

For the compound `C/C=C/c1ccc(OCC)c(O)c1`, the Potency result was “inactive”. Take `COC(=O)c1cccc(C(=O)OC)c1`: the Potency entry was “inactive”.

Regarding `O=Nc1ccc(Nc2ccccc2)cc1`, the Potency is 48.8 µM (active). With `O=c1n(CC2CO2)c(=O)n(CC2CO2)c(=O)n1CC1CO1` (stereo not given), the Potency entry was “inactive”.
